Laboratory results published in PubChem BioAssay (NCI).
Compounds without any hit were thinned out: in the full panel of roughly 79,000, 15% have a hit. Calls of active or inactive are those of the source. Cut-off read from the data, not from the text of the source: active = growth inhibition above about 70%; inactive = the rest.

What was measured:
[1] = NCI Yeast Anticancer Drug Screen. Data for the rad52 strain (AID 147);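 note: 0% = growth of vehicle-treated control cultures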; conditions: S. cerevisiae rad52 mutant growth inhibition, active compounds read high
Procedure, shortened: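 Vehicle-treated cultures served as the reference for growth inhibition of compound-exposed yeast bearing a DNA repair mutation.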

[2] = NCI Yeast Anticancer Drug Screen. Data for the wt1 strain (AID 149);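 note: 0% = growth of vehicle-treated wt1 cultures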; conditions: S. cerevisiae wt1 strain (SPY 50644) growth inhibition, active compounds read high
Procedure, shortened: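 Vehicle-normalised growth inhibition; strain wt1; compound exposure.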

[3] = NCI Yeast Anticancer Drug Screen. Data for the rad50EPP+ strain (AID 151);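 note: 0% = growth of vehicle-treated control cultures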; conditions: S. cerevisiae rad50 mutant strain, active compounds read high
Procedure, shortened: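 In this screen, rad50EPP+ yeast were exposed to compounds. Growth inhibition was scored against vehicle-treated controls.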

[4] = NCI Yeast Anticancer Drug Screen. Data for the mgt1 strain (AID 153); conditions: S. cerevisiae mgt1 mutant growth inhibition, active compounds read high
Procedure, shortened: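 mgt1 strain exposed; growth vs vehicle control recorded as inhibition.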

[5] = NCI Yeast Anticancer Drug Screen. Data for the rad50 strain (AID 155);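 note: 0% = growth of vehicle-only cultures of the same strain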; conditions: S. cerevisiae rad50 strain growth inhibition, active compounds read high
Procedure, shortened: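 A DNA repair-deficient yeast mutant serves as the test organism; compound-induced growth inhibition is calculated against vehicle-treated cells.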

[6] = NCI Yeast Anticancer Drug Screen. Data for the mec2-1 strain (AID 157); conditions: S. cerevisiae mec2-1 strain, active compounds read high
Procedure, shortened: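 Vehicle-treated cultures served as reference for growth inhibition of compound-exposed mec2-1 yeast.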

[7] = NCI Yeast Anticancer Drug Screen. Data for the sgs1 mgt1 strain (AID 161);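 note: 0% = growth of cultures given vehicle only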; conditions: S. cerevisiae sgs1 mgt1 strain, active compounds read high
Procedure, shortened: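 Read-out: growth inhibition vs vehicle controls. Cells: mutant yeast strain deficient in DNA damage repair.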

[8] = NCI Yeast Anticancer Drug Screen. Data for the CLN2oe strain (AID 163);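 note: 0% = growth of vehicle-only control cultures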; conditions: S. cerevisiae CLN2oe strain, active compounds read high
Procedure, shortened: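 Inhibition relative to vehicle-treated yeast is reported. Cells: strain with genetic alteration in cell-cycle control, grown with compound.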

[9] = NCI Yeast Anticancer Drug Screen. Data for the cln2 rad14 strain (AID 165);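 note: 0% = growth equal to vehicle treated cultures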; conditions: S. cerevisiae cln2 rad14 strain, active compounds read high
Procedure, shortened: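 Each compound was tested on cln2 rad14 yeast. Inhibition of growth was calculated against vehicle-exposed controls.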

[10] = NCI Yeast Anticancer Drug Screen. Data for the bub3 strain (AID 167); conditions: S. cerevisiae bub3 mutant strain, active compounds read high
Procedure, shortened: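 Inhibition values come from growth of compound-treated mutant yeast normalised to vehicle-treated controls.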

[11] = NCI Yeast Anticancer Drug Screen. Data for the wt2 strain (AID 169);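 note: 0% = growth of vehicle-treated yeast cultures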; conditions: S. cerevisiae wt2 strain growth inhibition, active compounds read high
Procedure, shortened: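 Inhibition of yeast growth was determined after compound treatment, normalised to controls receiving only vehicle.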

[12] = NCI Yeast Anticancer Drug Screen. Data for the mlh1 strain (AID 171);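 note: 0% = growth of vehicle-treated control cultures of the same strain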; conditions: S. cerevisiae mlh1 strain growth inhibition, active compounds read high
Procedure, shortened: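 Vehicle-normalised growth inhibition of a repair- or checkpoint-altered yeast strain following compound treatment.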

[13] = NCI Yeast Anticancer Drug Screen. Data for the sgs1 strain (AID 173);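 note: 0% = growth of vehicle-only control cultures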; conditions: S. cerevisiae sgs1 mutant, active compounds read high
Procedure, shortened: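 Screen format: yeast with repair or checkpoint alterations, compound exposure, growth read relative to vehicle.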

[14] = NCI Yeast Anticancer Drug Screen. Data for the mlh1 rad18 strain (AID 175); conditions: S. cerevisiae mlh1 rad18 strain growth inhibition, active compounds read high
Procedure, shortened: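 Vehicle-treated cultures served as the reference for growth inhibition in a yeast strain carrying DNA damage repair alterations exposed to each compound.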

[15] = NCI Yeast Anticancer Drug Screen. Data for the rad18 strain (AID 177); conditions: S. cerevisiae rad18 mutant growth inhibition, active compounds read high
Procedure, shortened: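 Test articles were incubated with altered yeast defective in DNA damage repair. Results are given as inhibition of growth versus vehicle.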

[16] = at 5.0 µM (retest, dose inferred, filed as 0.5)
[17] = at 50.0 µM (retest, dose inferred, filed as 5.0)

Measured: growth inhibition

CCCCCCCCCCCNC=O
active: [1]; at 100.0 µM 98% | [2]; at 100.0 µM 98% | [3]; at 100.0 µM 97% | [4]; at 33.0 µM 72% | [4]; at 100.0 µM 98% | [5]; [17] 96% | [5]; at 50.0 µM 89.9% | [5]; at 100.0 µM 98% | [6]; [17] 96% | [6]; at 50.0 µM 91.3% | [6]; at 100.0 µM 98% | [7]; [17] 93% | [7]; at 50.0 µM 92.5% | [8]; at 100.0 µM 98% | [9]; [17] 94% | [9]; at 50.0 µM 88% | [10]; [17] 97% | [10]; at 50.0 µM 89.4% | [10]; at 100.0 µM 98% | [11]; at 100.0 µM 98% | [12]; at 100.0 µM 98% | [13]; at 100.0 µM 99% | [14]; [17] 97% | [14]; at 50.0 µM 88.6% | [15]; at 100.0 µM 98%
inactive: [1]; at 1.2 µM -33% | [1]; at 3.7 µM -30% | [1]; at 11.0 µM -39% | [1]; at 33.0 µM 34% | [2]; at 1.2 µM -18% | [2]; at 3.7 µM -10% | [2]; at 11.0 µM -9% | [2]; at 33.0 µM 1% | [3]; at 1.2 µM -14% | [3]; at 3.7 µM -11% | [3]; at 11.0 µM 0% | [3]; at 33.0 µM 15% | [4]; at 1.2 µM -30% | [4]; at 3.7 µM -19% | [4]; at 11.0 µM -18% | [5]; at 1.2 µM -16% | [5]; at 3.7 µM -19% | [5]; [16] 1% | [5]; at 11.0 µM -41% | [5]; at 33.0 µM 29% | [6]; at 1.2 µM -22% | [6]; at 3.7 µM -21% | [6]; [16] 7% | [6]; at 11.0 µM -20% | [6]; at 33.0 µM 21% | [7]; [16] 9% | [8]; at 1.2 µM -15% | [8]; at 3.7 µM -14% | [8]; at 11.0 µM -27% | [8]; at 33.0 µM -20% | [9]; [16] 42% | [10]; at 1.2 µM -21% | [10]; at 3.7 µM -14% | [10]; [16] 22% | [10]; at 11.0 µM -12% | [10]; at 33.0 µM 21% | [11]; at 1.2 µM -45% | [11]; at 3.7 µM -39% | [11]; at 11.0 µM -33% | [11]; at 33.0 µM -5% | [12]; at 1.2 µM -17% | [12]; at 3.7 µM -19% | [12]; at 11.0 µM -11% | [12]; at 33.0 µM 69% | [13]; at 1.2 µM -14% | [13]; at 3.7 µM -17% | [13]; at 11.0 µM -19% | [13]; at 33.0 µM 3% | [14]; [16] -14% | [15]; at 1.2 µM -22% | [15]; at 3.7 µM -22% | [15]; at 11.0 µM -15% | [15]; at 33.0 µM 54%
